Reference: PubChem BioAssay (NCATS)
Results filed as inconclusive are left out. The source made the active and inactive calls. Calls follow the shape of the dose curve; as a rule, active = well fitted inhibition curve with a large enough effect in the repeat runs; inconclusive = weak or mixed curves; inactive = flat fitted curve, though single readings scatter. Where a SMILES comes first, the peptide text is derived from it. Bridges are numbered along the chain shown (N, C = ends). [ ]: non-standard residue; d: D form. The star is where a group is joined. X1 = CCC(C)C(N)C1=NC(C(=O)*)CS1; dOrn = NCCC[C@@H](N)C(=O)O

What follows are molecules tested against Cytochrome P450 2D6 (Homo sapiens) (UniProt P10635) (assay: Cytochrome P450 family 2 subfamily D member 6 (CYP2D6) small molecule antagonists: luciferase biochemical (cell-free) qHTS assay (AID 1645840; also: nearly all actives have a fitted effect of over 55% in size)). Conditions: P450-Glo CYP2D6 enzyme, luciferin luminescence, 1 h; series mostly up to 57.4 µM; activity change, negative = inhibition: at the top concentration.
Procedure, shortened: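 P450-Glo luminescent screen: recombinant CYP2D6 enzyme–proluciferin substrate mix preincubated with compound 10 min at room temperature, then NADPH regeneration added for 1 h at room temperature. Detection reagent added for 20 min; luciferin light read as relative luminescence units.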
% is scaled to controls: 0 for no effect and ±100 for the full control effect; potency is read from the fitted curve at half-maximal effect.

Cytochrome P450 2D6 (Homo sapiens), sequence (P10635 whole entry, looked up): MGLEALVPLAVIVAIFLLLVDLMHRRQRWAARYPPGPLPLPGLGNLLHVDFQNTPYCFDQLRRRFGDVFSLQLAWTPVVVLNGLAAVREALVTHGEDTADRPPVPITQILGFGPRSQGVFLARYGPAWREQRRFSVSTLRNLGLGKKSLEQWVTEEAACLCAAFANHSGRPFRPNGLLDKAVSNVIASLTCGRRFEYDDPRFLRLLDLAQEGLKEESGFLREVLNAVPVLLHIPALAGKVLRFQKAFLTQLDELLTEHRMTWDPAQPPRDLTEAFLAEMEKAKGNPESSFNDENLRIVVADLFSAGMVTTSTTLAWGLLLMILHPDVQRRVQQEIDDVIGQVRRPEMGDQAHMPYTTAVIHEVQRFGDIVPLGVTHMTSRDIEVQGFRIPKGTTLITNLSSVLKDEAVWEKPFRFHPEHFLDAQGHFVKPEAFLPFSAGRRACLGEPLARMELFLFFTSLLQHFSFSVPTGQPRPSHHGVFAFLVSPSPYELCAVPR

| SMILES | Potency | activity change, negative = inhibition |
| --- | --- | --- |
| CON(C)C(=O)N1N=C(c2cc(F)ccc2F)S[C@@]1(CCCN)c1ccccc1 | 19 µM (active) |  |
| Nc1ncnc2c1ncn2[C@H]1CCCO1 |  | 16.1% (inactive) |
| COc1ccc(C[C@H](N)C(=O)N[C@H]2[C@@H](O)[C@H](n3cnc4c(N(C)C)ncnc43)O[C@@H]2CO)cc1 |  | 4.26% (inactive) |
| CCNC(=O)[C@H]1O[C@H](n2cnc3c(NCC(c4ccccc4)c4ccccc4)nc(C(=O)NCCNC(=O)NC4CCN(c5ccccn5)CC4)nc32)[C@H](O)[C@@H]1O | 23.9 µM (active) |  |
| Cc1onc(-c2ccccc2)c1C(=O)N[C@@H]1C(=O)N2[C@@H]1SC(C)(C)[C@@H]2C(=O)O |  | 6.52% (inactive) |
| O=C1CC(c2ccc([N+](=O)[O-])cc2)=NN1c1ccccc1 |  | -0.208% (inactive) |
| C[C@]12C=CC(=O)C=C1CC[C@@H]1[C@@H]2[C@@H](O)C[C@@]2(C)[C@H]1CC[C@]2(O)C(=O)COC(=O)CCC(=O)O |  | 4.99% (inactive) |
| OC[C@H]1O[C@@H](n2cnc3c2NC=NC[C@H]3O)C[C@@H]1O |  | 5.8% (inactive) |
| Cc1cc(N2CCCCC2)nc2ccccc12 | 10.7 µM (active) |  |
| CCOC(=O)Nc1nc2ccccc2[nH]1 | 3.79 µM (active) |  |
| O=C1N(CC2CCCCN2)CCN1c1ccccc1 (stereo not given) | 15.1 µM (active) |  |
| COC(=O)[C@H](CC1C=NC=N1)NCC12CC3CC(CC(C3)C1)C2 (stereo not given in full) |  | 25.1% (inactive) |
| Cc1cn2c(N)c(Cl)cc(C(=O)NCC3CCN(CC(C)C)CC3)c2n1 | 4.77 µM (active) |  |
| Clc1ccc(CN[C@H]2CCN(c3ncc(Br)cn3)C2)c(Cl)c1 | 0.674 µM (active) |  |
| C[C@H](CCC(=O)O)[C@H]1CC[C@H]2[C@@H]3[C@H](O)C[C@@H]4C[C@H](O)CC[C@]4(C)[C@H]3CC[C@]12C |  | 3.36% (inactive) |
| CCC(C)C(N)C1=NC(C(=O)N[C@@H](CC(C)C)C(=O)N[C@H](CCC(=O)O)C(=O)N[C@H](C(=O)N[C@H]2CCCCNC(=O)[C@H](CC(N)=O)NC(=O)[C@@H](CC(=O)O)NC(=O)[C@H](Cc3cnc[nH]3)NC(=O)[C@@H](Cc3ccccc3)NC(=O)[C@H]([C@@H](C)CC)NC(=O)[C@@H](CCCN)NC2=O)[C@@H](C)CC)CS1 (stereo not given in full) (X1-L[dE]IK[dOrn]I[dF]H[dD]N; lactam 4-C) |  | -0.402% (inactive) |
| COc1ccccc1-n1c(SCC(=O)Nc2nc3ccc(C)cc3s2)nc2c(c1=O)SCC2 |  | 6.24% [at 23.9 µM] (inactive) |
| CCCCNC(=O)[C@@H]1Cc2ccccc2N1C(=O)[C@@H](N)CC |  | 3.04% (inactive) |
| NCc1c[nH]c(=S)n1C1CCc2c(F)cc(F)cc2C1 (stereo not given) | 3.79 µM (active) |  |
| CC1(C)OC(=O)C(OCC2CC2)=C1c1ccc(S(C)(=O)=O)cc1 |  | -15.3% (inactive) |

| SMILES | Potency | activity change, negative = inhibition |
| --- | --- | --- |
| O=c1c2cccnc2n(-c2cccc([N+](=O)[O-])c2)c(=O)n1Cc1ccncc1 | 1.51 µM (active) |  |
| CCOC(=O)c1c(C)nn(-c2cccc([N+](=O)[O-])c2)c1C | 8.49 µM (active) |  |
| O=C(O)c1n[nH]c2c1C[C@H]1C[C@@H]21 |  | 8.02% (inactive) |
| Cc1ccc2c(c1)C=Cc1cc(C)ccc1C2c1cn(Cc2ccc(C(=O)Nc3nn[nH]n3)o2)c(=O)[nH]c1=S |  | -16.1% (inactive) |
| C=Cc1cc(O)cc2nc(-c3ccc(O)c(F)c3)oc12 | 21.3 µM (active) |  |
| CCS(=O)(=O)N1CCC([C@@H](C)n2c(C)c(C(=O)NCc3c(OC)cc(C)[nH]c3=O)c3ccccc32)CC1 |  | 1.58% (inactive) |
| CO[C@@H]1COCC[C@@H]1N[C@@H]1CC[C@@](C(=O)N2CCc3ncc(C(F)(F)F)cc3C2)(C(C)C)C1 | 16.9 µM (active) |  |
| COCC(=O)N1CCc2cc(-c3csc(NC(=O)c4cc(OC)cc(OC)c4)n3)ccc21 |  | 6.67% (inactive) |
| Cc1ccc(C(=O)Nc2ccc(Oc3cc4cnn(C)c4cc3-c3cn[nH]c3)c(F)c2)c(=O)n1-c1ccc(F)cc1 |  | 7.07% (inactive) |
| COc1cccc(-c2ccc([C@@H](Oc3cc(-c4ccc(C[C@H](N)C(=O)O)cc4)nc(N)n3)C(F)(F)F)cc2)c1 |  | -16.2% (inactive) |
| COc1ccc2cc(OCC3(C(=O)O)CN(C(=O)c4ccc(F)cc4)C3)ccc2c1 |  | 8.9% (inactive) |
| CC(C)N(C[C@H]1O[C@@H](n2cnc3c(N)ncnc32)[C@H](O)[C@@H]1O)C1CC(CCc2nc3ccc(C(C)(C)C)cc3[nH]2)C1 (stereo not given in full) | 16.9 µM (active) |  |
| CN(C)c1cccc(-c2c3c(=O)n(-c4ccccc4Cl)[nH]c3cc(=O)n2C)c1 |  | -0.241% (inactive) |
| CNC(=O)Nc1ccc(OC)c(NC(=O)NC(=O)c2cc(F)c(F)cc2Cl)c1 |  | 16.3% (inactive) |
| Cc1nc2c(-c3cnc(N)nc3)nc(N3CCOCC3)nc2n1C(C)C |  | 3.81% (inactive) |
| O=C(c1ccc(C#Cc2cccc(F)c2)cn1)N1CC2CC2C1 (stereo not given) | 16.9 µM (active) |  |
| COc1cc(N2CCC(N(C)C)CC2)ccc1Nc1ncc(Cl)c(Nc2ccccc2P(C)(C)=O)n1 |  | 2.35% (inactive) |
| CNC(=O)c1ccc2cc([C@@]3(O)CCn4cncc43)ccc2c1 | 12 µM (active) |  |
| NC(Cc1c[nH]c2ccccc12)C(=O)NC(CCC(=O)O)C(=O)O (stereo not given) |  | 6.12% (inactive) |
| CC(C)c1ccc(CC(=O)N2CCC[C@@H](c3cccc(OC(C)(C)C(=O)O)c3)C2)cc1 |  | 2.04% (inactive) |
